# High-throughput results as filed in PubChem BioAssay.
# The sample as a whole holds a higher share of hits than the screen did.
# Cycloheximide cs – counter-screen for Shiga toxin inhibitors: cycloheximide protein synthesis inhibition | cell reporter, cycloheximide protein synthesis inhibition counterscreen | max response, % | 300,000 tested, 12% active | AID 2314; in the data active means max response mostly above about 13%, no sharp cut-off; inactive means mostly below about 14%; further: read at 38.3 µM for the half of the compounds with a filed dose
# FBPA Giardia inh – Giardia lamblia aldolase inhibition; Potency, µM (highest dose often 59.6 µM), most hits filed as inhibitors; purified Giardia FBPA; 290,000 tested, 0.71% active; further: nearly all actives have a fitted effect of over 55% in size
#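 Giardia FBPA (40 nM reagent) was preincubated 10 min at RT with compound (up to 57.5 uM final), then substrate plus GAPDH/TPI/NAD/arsenate coupling system with diaphorase/resazurin was added; resorufin fluorescence (525/598 nm) was read after 20 min.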
# Shiga inhibitor – blocks Shiga toxin action in Vero cells; Vero cells, Shiga toxin protein synthesis inhibition reporter; inhibition, % at 38.7 µM; 290,000 tested, 9.2% active; in the data active means inhibition mostly above about 28%, no sharp cut-off; inactive means mostly below about 43%
# TbPYK inhibitor – inhibitors of Trypanosoma brucei pyruvate kinase | TbPYK enzyme, Kinase-Glo Plus ATP luminescence, 45 min | Potency, µM (highest dose often 76.8 µM), most hits filed as inhibitors | 410,000 tested, 0.12% active | AID 624173; further: nearly all actives have a fitted effect of over 50% in size
#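 In this concentration-response screen, enzyme-free wells defined baseline while DMSO plates tracked drift. Each reaction combined TbPYK, substrate, compound and 130 uM ADP for 45 min at room temperature. Kinase-Glo Plus luminescence gave the signal.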
# LmPK inh – blocks Leishmania mexicana pyruvate kinase activity | purified LmPK, Kinase-Glo ATP luminescence, 1 h | Q27686 | AID 1721 | 290,000 tested, 0.37% active | Potency, µM (highest dose often 57.5 µM), usual class: inhibitors
# Target sequence (Q27686 whole entry, looked up): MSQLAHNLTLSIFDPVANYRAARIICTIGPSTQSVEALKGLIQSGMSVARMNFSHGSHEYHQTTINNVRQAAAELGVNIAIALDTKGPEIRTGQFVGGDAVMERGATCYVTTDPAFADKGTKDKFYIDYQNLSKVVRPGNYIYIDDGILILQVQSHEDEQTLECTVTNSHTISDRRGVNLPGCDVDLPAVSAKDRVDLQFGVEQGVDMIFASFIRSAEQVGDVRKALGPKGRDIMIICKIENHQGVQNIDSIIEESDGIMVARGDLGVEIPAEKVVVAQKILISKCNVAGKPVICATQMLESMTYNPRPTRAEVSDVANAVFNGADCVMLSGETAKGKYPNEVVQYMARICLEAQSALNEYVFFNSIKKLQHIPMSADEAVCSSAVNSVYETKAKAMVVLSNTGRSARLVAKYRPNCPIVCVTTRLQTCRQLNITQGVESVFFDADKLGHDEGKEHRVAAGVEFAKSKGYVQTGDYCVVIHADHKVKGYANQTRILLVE
#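 ATP generated from ADP (0.1 mM) and PEP (0.5 mM) by 0.1 nM LmPK over 1 h at room temperature (pH 7.2 imidazole buffer) was detected by coupled luciferase luminescence. Values were normalized to uninhibited and no-enzyme wells.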
# Sm TGR block – inhibitors of Schistosoma mansoni thioredoxin glutathione reductase. purified TGR, DTNB reduction, TNB absorbance 405 nm. Potency, µM (doses to about 114 µM), hits mostly inhibitors. AID 485364. 360,000 tested, 3% active. Q962Y6; further: nearly all actives have a fitted effect of over 60% in size
#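 First, TGR (20 nM dispensed) and NADPH were mixed with compound. Second, a 15 min room-temperature incubation followed. Third, further NADPH and then DTNB were added to start the reaction. Finally, TNB absorbance was monitored kinetically.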
# A number is an active result; . = inactive; ? = inconclusive; / = no result shown; [ ] = dose if it differs, or a comment. Unless noted, the call rests on the fitted dose curve; in most records, active means well fitted curve in the direction sought with a large enough effect; inconclusive means small, poorly fitted or top-dose-only effect, or another doubt; inactive means no such curve, though single readings can be large; an effect the other way counts as inactive or inconclusive.
SMILES,Cycloheximide cs,FBPA Giardia inh,Shiga inhibitor,TbPYK inhibitor,LmPK inh,Sm TGR block
CCOC(=O)C(N)CSC1CC(=O)N(c2ccc(C(=O)OC)cc2)C1=O (centres undefined),.,.,.,.,.,?
O=C(c1ccco1)N1CCC2(CC1)CN(c1ccccc1)C2,/,.,/,.,/,/
CN(CC(=O)Nc1ccc(F)cc1)CC(=O)NC1CCCCC1,/,/,/,.,/,.
COc1cc(OC)cc(-c2cc(NC(C)=O)n[nH]2)c1,.,.,.,.,.,.
COc1ccc(N=CC=C2OC(C)(C)C(C)(C)O2)cc1OC,.,?,.,.,.,.
O=C(Cn1nnnc1-c1ccccc1F)Nc1ccc(F)c(F)c1,/,/,/,.,/,.
CCN(CC)CCCNC(=O)c1cc(-c2ccc(OC)c(OC)c2)on1,/,/,/,.,/,.
O=C(NC1CCCCCCC1)c1c(Cl)cccc1Cl,/,/,/,.,/,/
CN(C)CCN(C(=O)c1ccc(C(=O)c2ccccc2)cc1)c1nc2cc3c(cc2s1)OCCO3,36,.,81,.,.,.
CC(/C=N/N1CCN(c2ccccc2)CC1)=C\c1ccccc1,.,.,.,.,.,.
Fc1ccccc1-c1nc2ncccc2o1,23,.,58,.,.,.
COc1ccccc1-c1cc(C(=O)NC2CCCC2)no1,16,.,71,.,.,.
c1cncc(-c2nc(NCc3ccco3)c3ccccc3n2)c1,.,.,.,.,.,25.1µM
CCN(CC)c1ccc(C(=O)O)cc1,.,.,.,.,.,.
Cc1c(/C=N\NC(=O)c2csc3ccccc23)cnn1C,.,.,27,.,.,.
Cc1ccnc2nc(NC(=O)c3ccco3)nn12,26,.,48,.,.,.
COc1ccc2c(c1)CC/C2=N\OC(=O)c1ccccc1OC,37.8,.,90.4,.,.,.
C#CCNC(=O)C1=C[C@@H](c2ccc(C#C)cc2)C[C@@H](OCCCCO)O1,/,/,/,.,/,/
CCOc1ccc2nc(NC(=O)CN3CCOCC3)sc2c1,36.7,.,87.3,.,.,.
O=c1oc(-c2cccc(Cl)c2)nc2c1cnn2-c1ccccc1,.,.,.,.,.,.
CC(C)(C)C(=O)Nc1ccc2oc(-c3cc(F)c(F)cc3Cl)nc2c1,41.9,.,.,.,.,.
O=C1Nc2ccccc2C(=O)C1(Cl)Cc1ccccc1 (centres undefined),.,.,.,4.5µM,.,.
CCCCCC#CC[C@@H](O)/C=C/C=C/C=C\[C@@H](O)CCCC(=O)O,/,.,/,/,/,/
Cc1cc(-c2ccccc2)nc(N/N=C/c2ccc(O)cc2O)n1,23.2,.,91.3,.,.,.
CC(C)NC(=O)NC1C2CC3CC(C2)CC1C3 (centres undefined),.,.,.,.,.,89µM
SMILES,Cycloheximide cs,FBPA Giardia inh,Shiga inhibitor,TbPYK inhibitor,LmPK inh,Sm TGR block
CCn1c(=O)c(C(=O)Nc2ccc(C(C)=O)cc2)nc2ccccc21,/,/,/,.,/,.
CCS(=O)(=O)c1ncc(N(Cc2cccc(F)c2)Cc2ccco2)c(C(=O)Nc2ccccc2Cl)n1,/,/,/,.,/,.
COc1cc(-c2nc(-c3ccc4c(c3)-c3ccccc3S4(=O)=O)c(-c3ccccc3)[nH]2)cc(OC)c1O,22,.,.,.,.,.
CC(=O)N1N=C(c2c(-c3ccccc3)c3cc(C)ccc3[nH]c2=O)CC1c1ccco1 (centres undefined),.,.,.,.,.,.
O=C1CCc2c(ccc3ccccc23)O1,/,.,/,/,/,/
CCOC(=O)c1ccc(N2C(=O)CC(Sc3ncccn3)C2=O)cc1 (centres undefined),.,.,.,.,.,40µM
CCOC(=O)C1(CCOc2ccccc2)CCN(Cc2ccc(O)c(OCC)c2)CC1,.,.,.,.,.,45µM
COc1ccccc1C(CNC(=O)CCNS(=O)(=O)c1ccc(Br)cc1)N1CCCC1 (centres undefined),/,/,/,.,/,/
CC(C)CO/N=C1/C[C@@H](O)[C@@H](O)[C@@H]2[C@@H]3C(=O)N(c4cccc(Oc5ccccc5)c4)C(=O)[C@H]3CC[C@H]12,/,.[12.9 µM],/,/,/,/
CCCCN1C(=O)c2ccc(C(=O)NC3=NCCS3)cc2C1=O,20.2,.,.,.,.,.
COC(=O)Sc1nnc(-c2ccc(Br)cc2)o1,.,.,.,/,.,45µM
Cc1cccc(CNC(=O)c2cccc(NC(=O)N3CCSc4ncccc43)c2)c1,/,/,/,.[15.4 µM],/,.
CC[C@H](C)[C@@H](NC(=O)O[C@@H]1Cc2cc(Br)ccc2O[C@H]1c1cccc(OC)c1)C(=O)OC,/,.,/,/,/,/
COC(=O)[C@]12CCCCC=C1N(Cc1ccc(Cl)cc1Cl)C(=O)[C@H](CC(=O)N1CCC(c3ccccc3)CC1)C2,/,/,/,.,/,/
CN(C)c1ccc(C(=O)c2ccc(N(C)C)cc2)cc1,17,.,.,.,.,.
CCN(CC)CC(C)CNC(=O)c1cc(-c2ccc(Br)s2)nc2ccccc12 (centres undefined),/,/,/,.,/,.
COc1ccccc1N1CCN(/N=C/c2c(C)nn(-c3ccccc3)c2C)CC1,.,.,.,.,.,.
CCOc1ccccc1N1CC(c2nc3ccccc3n2CCOc2ccccc2OC)CC1=O (centres undefined),/,/,/,.,/,?
Cc1c(C(=O)Nc2ccc(F)cc2F)nnn1-c1ccccc1Br,/,/,/,.,/,.
Cn1c(C(=O)NC2CCCCC2)cc2c(=O)n3ccccc3nc21,22.7,/,.,.,.,.
O=C(COC(=O)c1ccc[n+]([O-])c1)Nc1ccc(Cl)cc1[N+](=O)[O-],/,/,/,.,/,.
O=[N+]([O-])c1ccc(NCc2ccc3c(c2)OCO3)cc1,20.6,.,.,.,.,.
Cc1ccc(NC(=O)COc2ccc(/C(N)=N/O)cc2)cc1C,.,.,84.1,.,.,.
O=C1CC(Nc2ccc(N3CCOCC3)cc2)C(=O)N1CCc1ccccc1 (centres undefined),.,.,.,.,.,.
O=C(Nc1cccc2cccnc12)c1ccc2c(c1)OCCO2,67,.,115,.,.,.
SMILES,Cycloheximide cs,FBPA Giardia inh,Shiga inhibitor,TbPYK inhibitor,LmPK inh,Sm TGR block
Cc1ccc(N/N=C(\C#N)C(=O)c2ccsc2)cc1,21,.,.,.,.,.
CC(=O)c1ccc(NC(=O)C2=CC(c3ccco3)=NS(=O)(=O)N2C)cc1,15,.,.,.,.,.
Cc1ccc(NC(=O)c2cc(-c3ccc(F)cc3)on2)cc1C,20.3,.,.,.,.,.
Cc1cc2c(cc1C)NC(C)CC(=O)N2 (centres undefined),/,/,/,.,/,/
CCOc1ccc(OCc2ccc(C(=O)N3CCCC(C)C3)cc2)cc1 (centres undefined),41.1,.,101.5,.,.,.
O=C(CCc1ccccc1)NCCSc1ccccc1,31,.,95,.,.,.
